{"source": "PubChem BioAssay AID1347426", "about": "(Functional Genomics Laboratory (NCATS/FGL), 2020)", "note": "In all, about 31,000 sequences went through this assay and about 1,400 (4.5%) were called active. The sample as a whole holds a higher share of actives than the screen did. Values without a mark were called inactive.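 The calls were made as follows: active = median seed-adjusted z-score above 1 or below -1; inactive = the rest.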", "data": [{"test": "Novel Modifiers of Survival Motor Neuron (SMN) Protein: Gene Identification via Genome-wide siRNA Screen;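 also: luminescence tracks full-length SMN protein made from the SMN2 reporter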", "details": "HEK293T SMN2-luciferase reporter, siRNA knockdown, 72 h; actives lie on both sides", "outline": "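HEK293T cells stably carrying an SMN2 promoter/splicing cassette–luciferase reporter were reverse-transfected with 1 pmol siRNA per well (druggable-genome library, 3 siRNAs per gene) and grown 72 h at 37 °C. Luminescence, normalized to negative-control siRNA and log10-transformed, was scored as MAD.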", "values": [{"sequence": "UCAUAAUUAUCUCACCAGATT against MEOX2", "median seed-adjusted z-score": "1.36 (active)"}, {"sequence": "GAAGAGUUACUACAGUAAATT against MYT1", "median seed-adjusted z-score": -0.292}, {"sequence": "AGACCUAGCUUUAGCACAATT against ZFAND2B", "median seed-adjusted z-score": 0}, {"sequence": "GGAGCAGUCACUUACAGAATT against PINK1", "median seed-adjusted z-score": 0.192}, {"sequence": "GGCACUCCAUGCUCACUGUTT against AGPAT1", "median seed-adjusted z-score": "-1.38 (active)"}, {"sequence": "GAAUUUGCGAUGUACUUAATT against CSNK1A1", "median seed-adjusted z-score": -0.608}, {"sequence": "CCCUUUUCGUGGUCUAUGATT against LCMT2", "median seed-adjusted z-score": -0.0205}, {"sequence": "AAGUUCCUAUCGGUCGUAUTT against HBZ", "median seed-adjusted z-score": -0.0054}, {"sequence": "AGCUUCUACCGUGUCCUUATT against UCK2", "median seed-adjusted z-score": "-1.51 (active)"}, {"sequence": "CUCUCUUAGUGUCCUUAGATT against PCDHGC4", "median seed-adjusted z-score": 0.301}, {"sequence": "AGAUAAAGCGAUCUAAACUTT against ASCC3", "median seed-adjusted z-score": -0.192}, {"sequence": "CGUGAUCUCAAGUCCAACATT against MAP3K11", "median seed-adjusted z-score": 0.773}, {"sequence": "CUACAAGCAUCGAUAGUAATT against EIF4G3", "median seed-adjusted z-score": -0.0562}, {"sequence": "CCUUAGGAAUGAAAUCGCUTT against SIPA1L1", "median seed-adjusted z-score": 0.0925}, {"sequence": "AGAGGAACUUUAUUCUUGATT against HNRNPUL2", "median seed-adjusted z-score": -0.0273}, {"sequence": "CACAGUGUUUGAGAACUAUTT against RHOA", "median seed-adjusted z-score": -0.219}, {"sequence": "CCUGGACCCUGAACUCACATT against LILRA4", "median seed-adjusted z-score": 0.109}, {"sequence": "CGUCCAUGUUUAUCUACAATT against ENTPD2", "median seed-adjusted z-score": 0.0319}, {"sequence": "GCUGCGUCUCCCUUCCAAATT against GP1BB", "median seed-adjusted z-score": -0.711}, {"sequence": "CAUUCGGAGAAGUCGCAAATT against DDX59", "median seed-adjusted z-score": -0.859}, {"sequence": "GCUCAAAUGGAGAACUAAATT against GALNT8", "median seed-adjusted z-score": -0.283}, {"sequence": "GGCUUUUACCCGCAUGUCATT against ZNF460", "median seed-adjusted z-score": -0.302}, {"sequence": "CCUGUGCUGUUAUGAAGCUTT against APC2", "median seed-adjusted z-score": 0.00354}, {"sequence": "GUCUUCAUGUAUGUCUUUUTT against GJB1", "median seed-adjusted z-score": 0.152}, {"sequence": "CGCAAAAGGCUACCACGAATT against CD300LF", "median seed-adjusted z-score": -0.264}, {"sequence": "GACGAGACCUCUUCUCUCATT against ART1", "median seed-adjusted z-score": 0.0033}, {"sequence": "CGAGAGGUGUAUCAAUAUATT against LIN7A", "median seed-adjusted z-score": "-1.39 (active)"}, {"sequence": "CGUGUGAUCCAGAGACUUATT against KRT1", "median seed-adjusted z-score": -0.362}, {"sequence": "CAUUAUCUAUUCUAGACAATT against TTC18", "median seed-adjusted z-score": "-1.15 (active)"}, {"sequence": "CAGGCACAGUUGCCGAUUATT against CD247", "median seed-adjusted z-score": -0.522}, {"sequence": "GAGACAACAUGAAUGACAATT against CHGB", "median seed-adjusted z-score": "-1.29 (active)"}, {"sequence": "GUCAUUUCUUUACCCAAGATT against NUDT5", "median seed-adjusted z-score": 0.228}, {"sequence": "CCACCUCUACCAAACAUUUTT against IL2RG", "median seed-adjusted z-score": -0.155}, {"sequence": "GCGCUUUGGAGAUCCGAGATT against KLC3", "median seed-adjusted z-score": -0.156}, {"sequence": "GCCCUGCGGUACAAUGUCATT against APOBEC2", "median seed-adjusted z-score": 0.232}, {"sequence": "GGAUCAAUGAGUUCUCCAUTT against FMOD", "median seed-adjusted z-score": "-1.32 (active)"}, {"sequence": "AGAUUGAAAUCGACUUUGATT against BRD4", "median seed-adjusted z-score": "1.13 (active)"}, {"sequence": "CAAGUGUCUAUGUAACGAATT against FBN2", "median seed-adjusted z-score": 0.373}, {"sequence": "UGGUCCGACUGGUACGACATT against TAC1", "median seed-adjusted z-score": 0.0499}, {"sequence": "ACAUCCGAGUUUAUCCUGATT against SFRS9", "median seed-adjusted z-score": -0.144}, {"sequence": "GGACCGCAGCAAUGACAUUTT against SH3KBP1", "median seed-adjusted z-score": -0.34}, {"sequence": "CAGUCCCUAUUUCAAAAUATT against PDE6G", "median seed-adjusted z-score": 0.0109}, {"sequence": "GGAGAAUGCCGAAGAGGAATT against POLR2F", "median seed-adjusted z-score": "-3.52 (active)"}, {"sequence": "GCUUUCUAUCGAUCCUCAATT against ZNF681", "median seed-adjusted z-score": 0.271}, {"sequence": "GUUUCUGAUUUAAUAGACATT against ZNF781", "median seed-adjusted z-score": 0.0307}, {"sequence": "CGGAUUUGUUGCUAAAUGATT against PCDHB8", "median seed-adjusted z-score": "1.15 (active)"}, {"sequence": "GGAUUAUGAGUACCGAGAATT against MAP3K14", "median seed-adjusted z-score": -0.0609}, {"sequence": "GGAUGGAACUUUACCCUCATT against MKL2", "median seed-adjusted z-score": -0.863}, {"sequence": "GGAACCCUUUGAUCAAUUUTT against ADAMTS7", "median seed-adjusted z-score": 0.146}, {"sequence": "GCUUGUCUUUCAACCCGAUTT against PARP4", "median seed-adjusted z-score": -0.226}, {"sequence": "UCACGCUCCUGGACCAUUUTT against SLC6A3", "median seed-adjusted z-score": 0.457}, {"sequence": "CUAUUAGGUUGACCAAUAATT against OSGEPL1", "median seed-adjusted z-score": -0.708}, {"sequence": "CACUAGUUCUAUGACCAUUTT against IMPG1", "median seed-adjusted z-score": -0.252}, {"sequence": "CCUUCUACAACACCAAGAATT against AGPAT2", "median seed-adjusted z-score": 0.38}, {"sequence": "CGGGUAUGUUGAUAGCAUATT against FAM12B", "median seed-adjusted z-score": 0.312}, {"sequence": "CCUAAGUUACUACUAGUAUTT against ENPP4", "median seed-adjusted z-score": 0}, {"sequence": "GGCUAAUCGUGAACCGGAATT against DOCK8", "median seed-adjusted z-score": 0.243}, {"sequence": "CAUCCACACUUCUCCAGAATT against HK1", "median seed-adjusted z-score": -0.129}, {"sequence": "GACUGACAUUGAGAUUACATT against CCT3", "median seed-adjusted z-score": -0.416}, {"sequence": "GGCUAUAAUAGACACGAGATT against CDH6", "median seed-adjusted z-score": 0}, {"sequence": "CCACGGCACAUGGAACUAATT against SLC7A14", "median seed-adjusted z-score": 0.132}, {"sequence": "GCACAGAUAUCCUCGUGUATT against ARL11", "median seed-adjusted z-score": "1 (active)"}, {"sequence": "CCUCAUUGAUCAUCACCGATT against ZNF567", "median seed-adjusted z-score": -0.114}, {"sequence": "GCAUGUUGUUGAUCAUGGATT against MAFB", "median seed-adjusted z-score": 0.674}, {"sequence": "CGUGUACCCGUUUGACUUUTT against SGSH", "median seed-adjusted z-score": 0.383}, {"sequence": "GCCUCGCUGUGAUCUGAUUTT against CACNG6", "median seed-adjusted z-score": -0.0499}, {"sequence": "GAAUUCAGCAUGACCGAUATT against GABPA", "median seed-adjusted z-score": "1.43 (active)"}, {"sequence": "GGAGUUCAUCCGUCAAGUUTT against BIRC3", "median seed-adjusted z-score": -0.644}, {"sequence": "GGAAGAUUGUCGCUCCUCATT against TFAP2C", "median seed-adjusted z-score": "1.28 (active)"}]}]}
